Results filed as inconclusive are left out. Values without a mark were called inactive. Active and inactive are the calls of the source. Calls come from the whole dose curve; as a rule, active = well fitted inhibition curve with a large enough effect; inconclusive = small, poorly fitted or top-dose-only effect; inactive = flat fitted curve, though single readings scatter.

Holding throughout (assay): Cytotoxic Profiling of Annotated Libraries Using Quantitative High-Throughput Screening (AID 1296008); note: nearly all actives have a fitted effect of over 60% in size
Common to all, as to details: Five cell lines viability, CellTiter-Glo ATP luminescence, 48-72 h; max response: hits give low values
(Cellular ATP, detected with luciferase, serves as a proxy for viable cell number.)

One assay has as its system HaCat. In short, it runs like this: (§1)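 Compounds were pin-transferred onto cells and incubated 48 or 72 hr at 37 degree Celsius, 95% humidity. CellTiter-Glo was added, plates sat 10 min at room temperature, then ATP-coupled luminescence was imaged as the viability read-out.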
For a further assay, the system named is KB-3-1. In short, it runs like this:
as §1

The next assay concerns NIH3T3. In short, it runs like this: as §1
% is set by controls: 0 for no effect and ±100 for the full control effect; potency is the fitted concentration of half-maximal effect.

`OC[C@@]1(O)CO[C@@H](OC[C@H]2O[C@@H](Oc3c[nH]c4ccccc34)[C@H](O)[C@@H](O)[C@@H]2O)[C@@H]1O`: the max response in the assay on HaCat was -26.1%; with KB-3-1 it was -0.625%; with NIH3T3 it was 1.55%.

As to `COc1ccc2cc(C(C)C(=O)Oc3ccc(C(N)=S)cc3)ccc2c1` (centres undefined), the max response is 2.17% with HaCat, 7.25% in the assay with KB-3-1 and 3.5% with NIH3T3.

On to `O=C1NC(Cc2ccccc2)C(=O)N2CCCC12` (centres undefined), for which the max response was 2.36% in the assay on HaCat, 9.71% in the assay with KB-3-1 and -0.863% in the assay with NIH3T3.

`CCC(C)C(=O)OC1CC(O)C23C4OCC5(C(O)CC2C1(C)C(O)O4)C3C(=O)C(O)C1(C)C(O)(c2ccoc2)CC2OC251` (centres undefined): the Potency was 4.85 µM (active) in the assay on HaCat, 968 nM (active) in the assay on KB-3-1 and 3.06 µM (active) in the assay with NIH3T3.

Take `C[C@]1(CO)CCC[C@]2(C)C3=C(CCC12)COC3` (some centres undefined): the figures for the max response in the assay on HaCat, with KB-3-1 and with NIH3T3 were -11.9%, 5.06% and 4.03%, respectively.

With `O=C(OC[C@H]1O[C@H](O[C@]2(CO)O[C@H](CO)[C@@H](O)[C@@H]2O)[C@H](O)[C@@H](O)[C@@H]1O)c1ccccc1`, the values for the max response with HaCat, in the assay with KB-3-1 and in the assay with NIH3T3 were 0.397%, 8.19% and 4.12%, respectively.

In the case of `CC(CCC1(O)OC2CC3C4CCC5CC(O[C@@H]6O[C@H](CO)[C@@H](O)[C@H](O)[C@H]6O[C@@H]6O[C@@H](C)[C@H](O)[C@@H](O)[C@H]6O)C(O)CC5(C)C4CCC3(C)C2C1C)CO[C@@H]1O[C@H](CO)[C@@H](O)[C@H](O)[C@H]1O` (some centres undefined), the max response with HaCat was -8.4%; in the assay on KB-3-1, -6.35%; in the assay on NIH3T3 it was -21%.

With `Cc1cc(O)cc(O[C@@H]2O[C@H](CO)[C@@H](O)[C@H](O)[C@H]2O)c1`, the max response with HaCat was -10.5%; in the assay on KB-3-1, 4.47%; with NIH3T3, -8.17%.

Take `CC[C@H]1OC(=O)[C@](C)(F)C(=O)[C@H](C)[C@@H](O[C@@H]2O[C@H](C)C[C@H](N(C)C)[C@H]2O)[C@](C)(OC)C[C@@H](C)C(=O)[C@@H](C)[C@H]2N(CCCCn3cc(-c4cccc(N)c4)nn3)C(=O)O[C@]12C`: the max response is -5.51% in the assay with HaCat, -12.6% with KB-3-1 and 1.26% in the assay with NIH3T3.

In the case of `COCCN1CCN(Cc2ccc(-c3n[nH]c4c3C(=O)c3c(NC(=O)NN5CCOCC5)cccc3-4)cc2)CC1`, the Potency with HaCat was 0.231 µM (active); in the assay on KB-3-1, 146 nM (active); in the assay with NIH3T3 it was 0.517 µM (active).

Regarding `CC1(C)CCCC2(C)C1C(O)C=C(CO)C2(O)CO` (centres undefined), the max response in the assay with HaCat is -4.77%; in the assay with NIH3T3, -1.11%. Besides, the outcome with KB-3-1 was inactive.

As to `CO[C@H]1O[C@@H]2O[C@]3(C)CC[C@H]4[C@H](C)CC[C@@H]([C@H]1C)[C@@]24OO3`, the max response in the assay on HaCat is -0.0315%; in the assay on NIH3T3 it was 4.96%. Moreover, the call in the assay with KB-3-1 was inactive.

`O=C(O)c1cn(C2CC2)c2cc(N3C[C@@H]4C[C@H]3CN4)c(F)cc2c1=O`: the max response in the assay on HaCat was -12.6%; with NIH3T3 it was -4.63%. The outcome with KB-3-1 was inactive.

Take `OC/C=C/C=C/[C@H]1Cc2cc(O)cc(O)c2O1`: the values for the max response in the assay with HaCat, in the assay with KB-3-1 and with NIH3T3 were -12.2%, 6.07% and 1.57%, respectively.

For the molecule `CC(CO)C1CCC2(C)CC3C(CO)CC(O)C3C(C)(O)C/C=C/12` (centres undefined), the values for the max response in the assay on HaCat and in the assay on NIH3T3 were -5.8% and 0.217%, respectively. Further, the outcome with KB-3-1 was inactive.

On to `C=CC1(C)CC(OC(=O)/C(C)=C\COC(C)=O)C(C(=C)C(=O)O)C(O)C1C(=C)CO` (centres undefined), for which the max response in the assay with HaCat is 3.73%; in the assay on KB-3-1, 8.05%; in the assay with NIH3T3, -3.05%.

As to `CC(C)(C)NC(=O)[C@@H](c1cccnc1)N(C(=O)c1ccco1)c1ccc(C(C)(C)C)cc1`, the max response is -16.4% in the assay with HaCat and 4.2% with NIH3T3. Further, the outcome in the assay with KB-3-1 was inactive.

For the molecule `O=C1NC2CCc3nc4ccccc4c(=O)n3C2=Nc2ccccc21` (centres undefined), the max response in the assay with HaCat was 3.54%; in the assay on NIH3T3, 4.44%. In addition, the call with KB-3-1 was inactive.

As to `CC(=O)OC1C(O)C2C(C)C3=CC(=O)OC3(O)CC2C2(C)CCCC(C)(CO)C12` (centres undefined), the max response is 3.69% with HaCat and 0.673% in the assay with NIH3T3. The result with KB-3-1 was inactive.

For `CC(O)(CC(=O)O)CC(=O)OCc1ccc(O[C@@H]2O[C@H](CO)[C@@H](O)[C@H](O)[C@H]2O)cc1` (some centres undefined), the max response in the assay on HaCat is 1.6%; in the assay on NIH3T3, -5.49%. In the assay with KB-3-1, the outcome was inactive.

For the molecule `COc1cc(C2Oc3c(OC)cc(CCCO)cc3C2CO)ccc1O[C@H]1O[C@H](C)[C@@H](O)[C@H](O)[C@@H]1O` (some centres undefined), the results for the max response in the assay on HaCat, in the assay with KB-3-1 and in the assay with NIH3T3 were -14.3%, -4.42% and 2.77%, respectively.

Regarding `CC1OC(OC2C(C)OC(OC3C(OC(=O)C45CCC(C)(C)CC4C4=CCC6C7(C)CCC(OC8OC(C(=O)O)C(O)C(O)C8OC8OC(CO)C(O)C(OC9OC(C)C(O)C(O)C9O)C8O)C(C)(CO)C7CCC6(C)C4(C)CC5)OC(CO)C(O)C3O)C(O)C2O)C(O)C(O)C1O` (centres undefined), the max response in the assay with HaCat is -14.7%; in the assay on NIH3T3 it was -18.1%. The call in the assay on KB-3-1 was inactive.

`OC[C@H]1O[C@@H](OC(CCCCc2ccc(O)cc2)CCc2ccc(O)cc2)[C@H](O)[C@@H](O)[C@@H]1O` (some centres undefined): the max response with HaCat is -20.5%; with NIH3T3 it was -27.4%. For the same molecule, the call in the assay with KB-3-1 was inactive.

(Values after PubChem BioAssay (NCATS).)
